Shown are actives, neighbours in structure and some others; about 3.1% of the full set was active somewhere.
Tau fluor cs – Counterscreen qHTS for Inhibitors of Tau Fibril Formation, Fluorescence Polarization. tau K18 P301L Alexa594 fluorescence, heparin fibrillization. Potency, µM (doses to about 57.7 µM). 0.93% of 280,000 active; further: nearly all actives have a fitted effect of over 55% in size
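Human K18 P301L tau (15 uM unlabeled plus 0.24 uM Alexa 594-labeled, final) in 100 mM sodium acetate pH 7 was mixed with compound and 20 uM heparin and incubated 6 hr at 37 C.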
GoLoco inh red – qHTS Assay for Inhibitors of RGS12 GoLoco Motif Activity (Red Fluorophore). 0.44% of 230,000 active. Guanine nucleotide-binding protein G(i) subunit alpha-1 (Homo sapiens), P63096. AID 880, 2007. Potency, µM (highest dose often 61.6 µM), hits mostly inhibitors. Gai1:RGS12 GoLoco peptide FP, rhodamine, 10 min; active means well fitted inhibition curve with a large enough effect, not every such curve was filed as active; inactive means no such curve, though single readings can be large or run the other way; further: nearly all actives have a fitted effect of over 30% in size
Target sequence (P63096 whole entry, looked up): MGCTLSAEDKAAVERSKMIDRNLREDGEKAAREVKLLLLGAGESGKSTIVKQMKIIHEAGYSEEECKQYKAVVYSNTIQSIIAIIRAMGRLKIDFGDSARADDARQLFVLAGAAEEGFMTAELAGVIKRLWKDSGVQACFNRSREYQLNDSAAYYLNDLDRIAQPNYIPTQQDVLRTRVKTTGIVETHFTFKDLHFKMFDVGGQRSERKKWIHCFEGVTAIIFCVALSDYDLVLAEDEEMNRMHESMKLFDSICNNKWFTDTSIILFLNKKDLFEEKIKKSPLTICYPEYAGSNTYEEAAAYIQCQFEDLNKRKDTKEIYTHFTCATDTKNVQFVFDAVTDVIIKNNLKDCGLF
Tau FP inhib – qHTS for Inhibitors of Tau Fibril Formation, Fluorescence Polarization; Microtubule-associated protein tau (Homo sapiens), P10636; K18 P301L tau heparin fibrillization, Alexa594 FP, 6 h; Potency, µM (doses to about 57.7 µM), actives largely listed as inhibitors; 0.39% of 280,000 active; AID 1468, 2008; further: nearly all actives have a fitted effect of over 55% in size
Target sequence (P10636 561-689 P618L limits assumed): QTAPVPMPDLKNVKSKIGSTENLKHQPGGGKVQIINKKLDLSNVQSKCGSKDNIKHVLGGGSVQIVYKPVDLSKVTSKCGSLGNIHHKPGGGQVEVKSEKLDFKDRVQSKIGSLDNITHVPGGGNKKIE
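Recombinant K18 P301L […], labeled with Alexa 594 at 0.24 uM over 15 uM unlabeled; heparin inducer 20 uM final; 37 C, 6 hr; FP endpoint.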
TRb-SRC2 inh – qHTS for Inhibitors of the Interaction of Thyroid Hormone Receptor and Steroid Receptor Coregulator 2; TRbeta-SRC2 peptide binding, fluorescence polarization; receptor liganded with 1 µM T3; Potency, µM (doses to about 106 µM), actives largely listed as inhibitors; 0.065% of 280,000 active; further: nearly all actives have a fitted effect of over 50% in size
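Human TRb ligand-binding domain (0.6 uM) is mixed with 20 nM Texas Red SRC2 peptide and 1 uM T3; after compound addition and 5 hr at ambient temperature, polarization is measured and normalized to unbound and bound controls.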
Tau ThT inhib – qHTS for Inhibitors of Tau Fibril Formation, Thioflavin T Binding | Potency, µM (highest dose often 57.4 µM), hits mostly inhibitors | 2.1% of 270,000 active | AID 1460, 2008 | recombinant tau K18 P301L, heparin-induced fibrillization, ThT fluorescence | Microtubule-associated protein tau (Homo sapiens), P10636; further: nearly all actives have a fitted effect of over 55% in size
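ThT emission at 510 nm, taken 1 hr after adding 30 uM dye, quantifies aggregates formed when 20 uM heparin acts on human tau K18 P301L for 6 hr at 37 C.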
TexasRed fluor – Total Fluorescence Counterscreen for Inhibitors of the Interaction of Thyroid Hormone Receptor and Steroid Receptor Coregulator 2; TRb/SRC2 Texas Red total fluorescence interference; Potency, µM (titrated, usually from 106 µM); 0.29% of 280,000 active; active means well fitted curve in either direction with a large enough effect; inconclusive means small, poorly fitted or top-dose-only effect
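Flags fluorescent or light-absorbing compounds by total fluorescence, S + 2P, at 555 nm excitation and 632 nm emission. Mixture: 20 nM Texas Red SRC2 peptide, 0.6 uM human TRb LBD, 1 uM T3, 5% DMSO; compound exposure 5 h at ambient temperature.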
Large screens that a line does not name were inactive; ! = a repeat was not active; [ ] = dose if it differs, or a comment. Unless noted, the call rests on the fitted dose curve; in most records, active means well fitted curve in the direction sought with a large enough effect; inconclusive means small, poorly fitted or top-dose-only effect, or another doubt; inactive means no such curve, though single readings can be large; an effect the other way counts as inactive or inconclusive.

Cc1ccc(S(=O)(=O)/N=C2/C=C(C3C(=O)CC(C)(C)CC3=O)C(=O)c3ccccc32)cc1	Tau fluor cs 8.91µM[quencher], Tau FP inhib 22.4µM, Tau ThT inhib 8.91µM
Cc1nnc(NC(=O)C2CCN(S(=O)(=O)c3ccc(Cl)cc3)CC2)s1	none
CC(C)(C)c1ccc(C(=O)CCCSC2=C(C#N)C(c3ccco3)C3=C(CCCC3=O)N2)cc1 (centres undefined)	none (no result: GoLoco inh red)
COc1ccc([N+](=O)[O-])cc1NC(=O)CSc1nc(C)c(C)c(C)n1	none
Cc1ccc2nc(/C(C#N)=C\c3cc(O)ccc3[N+](=O)[O-])[nH]c2c1	Tau ThT inhib 16µM
CSc1nc(O)c(C(c2cccc([N+](=O)[O-])c2)c2c(O)nc(SC)[nH]c2=O)c(=O)[nH]1	Tau FP inhib inconclusive, Tau ThT inhib 11.2µM
COc1ccc2cc3c(N)c(C(=O)NCc4ccco4)sc3nc2c1	Tau fluor cs inconclusive, Tau ThT inhib 2.8µM
Oc1cc2c(cc1C(c1ccc(Br)cc1)N1CCCC1)OCO2 (centres undefined)	Tau fluor cs inconclusive, Tau ThT inhib 22µM
O=C(COC(=O)c1cc(-c2cccs2)nc2ccccc12)NCc1ccco1	Tau FP inhib 20µM, Tau ThT inhib 15.8µM
Cc1ccn2c(Nc3ccc4c(c3)OCCO4)c(-c3ccc(Cl)s3)nc2c1	Tau fluor cs 7.1µM[quencher], Tau FP inhib inconclusive, Tau ThT inhib inconclusive (no result: GoLoco inh red)
COc1ccc(N=C2NC(=O)/C(=C\C=C\c3ccco3)S2)cc1	Tau fluor cs inconclusive, Tau FP inhib inconclusive, Tau ThT inhib 8.91µM
Cc1ccccc1S(=O)(=O)NC1OC(=O)C(Cl)=C1Cl (centres undefined)	Tau FP inhib 28.2µM, Tau ThT inhib 28.2µM
Clc1ccc(-c2csc(NNC3=NCCCCC3)n2)cc1	Tau fluor cs inconclusive, Tau FP inhib inconclusive, Tau ThT inhib 31.6µM
COC(=O)c1ccc(NC(=O)CSc2cn(CC(=O)N3CCCCCC3)c3ccccc23)cc1	none (no result: GoLoco inh red)
Cn1c(NC(=O)c2ccc(S(=O)(=O)N3CCCCC3)cc2)cc(=O)n(C)c1=O	none
Cc1ccc(N=N/C(=C\O)C(=O)c2ccc(Cl)cc2)cc1	Tau ThT inhib 28µM
CSc1nc(/C=C2\C=Nc3ccccc32)c(O)n1C	Tau fluor cs inconclusive, Tau ThT inhib 11.2µM
N[C@H](Cc1ccc(O)c(O)c1)C(=O)O	Tau FP inhib inconclusive, Tau ThT inhib 16µM, TexasRed fluor 28µM![quencher]
CCOC(=O)c1ccc(CC(=O)c2oc3cc(O)ccc3c2C)o1	Tau fluor cs inconclusive, Tau ThT inhib inconclusive
C(=Nc1ccc(Nc2ccccc2)cc1)c1ccc2ccccc2c1	Tau fluor cs 8.9µM[quencher], Tau FP inhib inconclusive, Tau ThT inhib 7.9µM, TexasRed fluor inconclusive
N#CC1=C(N)SC(N)=C(C#N)C1c1ccoc1	Tau fluor cs inconclusive, Tau FP inhib inconclusive, Tau ThT inhib 22µM
CCN(CC)c1ccc(/C=C2\CCC(/C=C(\C#N)C(=O)Nc3ccccc3F)=C2N2CCOCC2)cc1	Tau fluor cs inconclusive, Tau FP inhib inconclusive, Tau ThT inhib inconclusive, TexasRed fluor inconclusive
CCN(CC)CCN1c2ccccc2Sc2ccc3ccccc3c21	Tau fluor cs inconclusive, Tau ThT inhib inconclusive
Cc1cccc(-n2cc[nH]c2=S)c1	none
CCOc1ccc(CCNC(=O)C2Cc3ccccc3N2C(=O)CC)cc1OCC (centres undefined)	none (no result: GoLoco inh red)
CCc1ccc(Nc2cc(C(=O)NCCCN3CCOCC3)c3ccccc3n2)cc1	Tau fluor cs 16µM[quencher], Tau FP inhib inconclusive, Tau ThT inhib inconclusive
C[C@@]1(C(=O)O)NCCc2cc(O)c(O)cc21	Tau fluor cs inconclusive, Tau FP inhib inconclusive, Tau ThT inhib 25µM, TexasRed fluor inconclusive
CCc1cccc(NC(=O)Cn2ncn3c(cc4ccccc43)c2=O)c1	none
COc1ccc(N2C(=O)/C(=C\c3ccco3)N=C2SCC(=O)NC(C)(C)C)cc1Cl	Tau ThT inhib inconclusive, TexasRed fluor inconclusive
FC(F)(F)c1ccc2c(c1)n(Cc1ccccc1)c1[n+]2CCCCC1	none
Cc1cc(O)c(C=Nc2cccc(Cl)c2)c(=O)o1	TRb-SRC2 inh inconclusive, Tau ThT inhib inconclusive, TexasRed fluor 45µM[fluorescent]
CC1NC(=O)N(C)[C@@H]2NC(=O)N(C)C(c3ccc([N+](=O)[O-])cc3)[C@@H]12 (some centres undefined)	none
O=[N+]([O-])c1ccc(S(=O)(=O)Cc2ccccc2)c([N+](=O)[O-])c1	none (no result: Tau fluor cs, Tau FP inhib, TRb-SRC2 inh, Tau ThT inhib, TexasRed fluor)
N#C/C(=C\c1cc2ccccc2nc1N1CCCCC1)C(N)=O	Tau ThT inhib inconclusive
CN(C)c1ccc(/C=N/n2ncc3ccccc32)cc1	Tau fluor cs inconclusive, Tau ThT inhib 3.98µM
COc1ccc2nc(N3CCCCC3)c(/C=C3\SC(=S)NC3=O)cc2c1	Tau fluor cs inconclusive, Tau ThT inhib 14.1µM
O=C(Nc1nc(-c2ccccc2)c(-c2ccccc2)o1)c1ccc(F)cc1	none
CN1C(=O)CC(C(=O)O)SC1=Nc1cc(Cl)cc(Cl)c1 (centres undefined)	none
Cc1ccc(C(=O)NCC#N)cc1	none
CC(C)(C)c1cnnn1-c1ccc(C(=O)CCl)cc1	none
Nc1ccc(-c2nc3c(Cl)cc(N)cc3[nH]2)cc1	Tau fluor cs inconclusive, Tau FP inhib inconclusive, Tau ThT inhib 20µM
O=[N+]([O-])c1ccc(N/N=C\c2cccnc2)nc1	Tau ThT inhib inconclusive
N#CC1=C(N)Oc2n[nH]c(-c3ccccc3)c2C12C(=O)Nc1ccccc12 (centres undefined)	none
COc1ccc(O)c(C(=O)c2cc(SCC(=O)O)c3nc4sc5c(c4c(=O)n3c2)CCCC5)c1	Tau ThT inhib 17.8µM
CCn1c2ccccc2c2cc(NC(=O)COC(=O)c3cccc(S(=O)(=O)NC)c3)ccc21	Tau fluor cs 10µM[quencher], Tau ThT inhib inconclusive
COc1ccc(Nc2ccc3cc(S(=O)(=O)N4CCCC4)ccc3n2)cc1OC	Tau fluor cs 11.2µM[quencher], Tau ThT inhib inconclusive (no result: GoLoco inh red)
CC(C)(C)C1CC=C2C(C#N)=C(N)C(C#N)(C#N)C(c3cccs3)C2C1 (centres undefined)	Tau FP inhib inconclusive, Tau ThT inhib inconclusive
Cc1ccc(-c2cc3ncc4c(n3n2)-c2cc(C)ccc2OC4)cc1	none (no result: GoLoco inh red)
